# Source: PubChem BioAssay AID1159580 (chemical genetic matrix, 2015)
# The campaign covered roughly 5,500 compounds. About 2,000 (36%) were called active. Inconclusive results (about 18%) are left out. The list shows a part of the results. Unmarked numbers belong to inactive results. Cut-off read from the data, not from the text of the source: active = normalized growth mostly below about 0.91 (no sharp cut-off); inconclusive = no clear call, values can overlap the other calls; inactive = mostly above about 0.92.
# Assay: chemical genetic growth profiling, strain panel (AID 1159580);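 note: tested at 20 µM; growth read once vehicle control cultures reached saturation at 30 °C; 1 = growth at the plate median or of vehicle wells; lower values mean less growth of the strain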
# Details: growth OD
# [1] = S. cerevisiae deletion strains, locus YDL101C, strain DUN1, stronger effect = lower value
# [2] = S. cerevisiae deletion strains, locus YHR030C, strain SLT2, stronger effect = lower value
smiles,measurement,setting,value
CC(C)(C)c1cc(C(C)(C)C)n(-c2ccc(N=Cc3cc(Br)cc(Br)c3O)cc2)n1,normalized growth,"S. cerevisiae deletion strains, locus YAL013W, strain DEP1, stronger effect = lower value",0.157 (active)
same,normalized growth,"S. cerevisiae deletion strains, locus YBR229C, strain ROT2, stronger effect = lower value",0.204 (active)
same,normalized growth,"S. cerevisiae deletion strains, locus YCL061C, strain MRC1, stronger effect = lower value",0.194 (active)
same,normalized growth,[1],0.193 (active)
same,normalized growth,"S. cerevisiae deletion strains, locus YDR150W, strain NUM1, stronger effect = lower value",0.355 (active)
same,normalized growth,"S. cerevisiae deletion strains, locus YEL061C, strain CIN8, stronger effect = lower value",0.152 (active)
same,normalized growth,"S. cerevisiae deletion strains, locus YGR078C, strain PAC10, stronger effect = lower value",0.0895 (active)
same,normalized growth,[2],0.103 (active)
same,normalized growth,"S. cerevisiae deletion strains, locus YHR087W, strain rtc3, stronger effect = lower value",0.101 (active)
same,normalized growth,"S. cerevisiae deletion strains, locus YJR043C, strain POL32, stronger effect = lower value",0.357 (active)
same,normalized growth,"S. cerevisiae deletion strains, locus YJR075W, strain HOC1, stronger effect = lower value",0.119 (active)
same,normalized growth,"S. cerevisiae deletion strains, locus YKL190W, strain CNB1, stronger effect = lower value",0.187 (active)
same,normalized growth,"S. cerevisiae deletion strains, locus YLR039C, strain RIC1, stronger effect = lower value",0.074 (active)
same,normalized growth,"S. cerevisiae deletion strains, locus YLR058C, strain SHM2 (second series), stronger effect = lower value",0.318 (active)
same,normalized growth,"S. cerevisiae deletion strains, locus YLR085C, strain ARP6, stronger effect = lower value",0.12 (active)
same,normalized growth,"S. cerevisiae deletion strains, locus YLR262C, strain YPT6, stronger effect = lower value",0.0868 (active)
same,normalized growth,"S. cerevisiae deletion strains, locus YML094W, strain GIM5, stronger effect = lower value",0.209 (active)
same,normalized growth,"S. cerevisiae deletion strains, locus YMR219W, strain ESC1, stronger effect = lower value",0.219 (active)
same,normalized growth,"S. cerevisiae deletion strains, locus YMR263W, strain SAP30, stronger effect = lower value",0.163 (active)
same,normalized growth,"S. cerevisiae deletion strains, locus YNL153C, strain GIM3, stronger effect = lower value",0.267 (active)
same,normalized growth,"S. cerevisiae deletion strains, locus YNL298W, strain CLA4 (second series), stronger effect = lower value",0.174 (active)
same,normalized growth,"S. cerevisiae deletion strains, locus YNL322C, strain KRE1, stronger effect = lower value",0.679 (active)
same,normalized growth,"S. cerevisiae deletion strains, locus YNR030W, strain Alg12, stronger effect = lower value",0.468 (active)
same,normalized growth,"S. cerevisiae deletion strains, locus YPL055C, strain LGE1, stronger effect = lower value",0.172 (active)
same,normalized growth,"S. cerevisiae deletion strains, locus YPL241C, strain CIN2, stronger effect = lower value",0.64 (active)
same,normalized growth,"S. cerevisiae deletion strains, locus YPR135W, strain CTF4, stronger effect = lower value",0.276 (active)
same,normalized growth,"S. cerevisiae strains, strain wild type, stronger effect = lower value",0.141 (active)
CN(C)c1nc(=S)ss1,normalized growth,"S. cerevisiae deletion strains, locus YAR019C, strain CDC15, stronger effect = lower value",0.83 (active)
same,normalized growth,"S. cerevisiae deletion strains, locus YBL105C, strain PKC1, stronger effect = lower value",0.91
same,normalized growth,"S. cerevisiae deletion strains, locus YBR135W, strain CKS1, stronger effect = lower value",0.865 (active)
same,normalized growth,"S. cerevisiae deletion strains, locus YBR136W, strain MEC1, stronger effect = lower value",0.883 (active)
same,normalized growth,"S. cerevisiae deletion strains, locus YBR160W, strain CDC28, stronger effect = lower value",0.882 (active)
same,normalized growth,"S. cerevisiae deletion strains, locus YDL017W, strain CDC7, stronger effect = lower value",0.896 (active)
same,normalized growth,"S. cerevisiae deletion strains, locus YDL028C, strain MPS1, stronger effect = lower value",0.839 (active)
same,normalized growth,[1],0.937
same,normalized growth,"S. cerevisiae deletion strains, locus YDL108W, strain KIN28, stronger effect = lower value",0.878 (active)
same,normalized growth,"S. cerevisiae deletion strains, locus YDL132W, strain cdc53, stronger effect = lower value",0.687 (active)
same,normalized growth,"S. cerevisiae deletion strains, locus YDL214C, strain PRR2, stronger effect = lower value",0.332 (active)
same,normalized growth,"S. cerevisiae deletion strains, locus YDR052C, strain DBF4, stronger effect = lower value",0.886 (active)
same,normalized growth,"S. cerevisiae deletion strains, locus YDR054C, strain cdc34, stronger effect = lower value",0.569 (active)
same,normalized growth,"S. cerevisiae deletion strains, locus YDR226W, strain ADK1, stronger effect = lower value",0.865 (active)
same,normalized growth,"S. cerevisiae deletion strains, locus YDR477W, strain SNF1, stronger effect = lower value",0.319 (active)
same,normalized growth,"S. cerevisiae deletion strains, locus YER123W, strain YCK3, stronger effect = lower value",0.186 (active)
same,normalized growth,"S. cerevisiae deletion strains, locus YER133W, strain GLC7, stronger effect = lower value",0.211 (active)
same,normalized growth,"S. cerevisiae deletion strains, locus YFL009W, strain cdc4, stronger effect = lower value",0.732 (active)
same,normalized growth,"S. cerevisiae deletion strains, locus YFL029C, strain CAK1, stronger effect = lower value",0.747 (active)
same,normalized growth,"S. cerevisiae deletion strains, locus YFR003C, strain YPI1, stronger effect = lower value",0.905
same,normalized growth,"S. cerevisiae deletion strains, locus YFR019W, strain FAB1, stronger effect = lower value",0.221 (active)
same,normalized growth,"S. cerevisiae deletion strains, locus YFR028C, strain CDC14, stronger effect = lower value",0.894
same,normalized growth,"S. cerevisiae deletion strains, locus YGR040W, strain KSS1, stronger effect = lower value",0.47 (active)
same,normalized growth,"S. cerevisiae deletion strains, locus YGR052W, strain FMP48, stronger effect = lower value",0.349 (active)
same,normalized growth,"S. cerevisiae deletion strains, locus YGR092W, strain DBF2, stronger effect = lower value",0.111 (active)
same,normalized growth,[2],0.576 (active)
same,normalized growth,"S. cerevisiae deletion strains, locus YHR079C, strain IRE1, stronger effect = lower value",0.204 (active)
same,normalized growth,"S. cerevisiae deletion strains, locus YHR082C, strain KSP1, stronger effect = lower value",0.464 (active)
same,normalized growth,"S. cerevisiae deletion strains, locus YHR205W, strain SCH9, stronger effect = lower value",0.493 (active)
same,normalized growth,"S. cerevisiae deletion strains, locus YIL147C, strain SLN1, stronger effect = lower value",0.825 (active)
same,normalized growth,"S. cerevisiae deletion strains, locus YJL095W, strain BCK1, stronger effect = lower value",0.327 (active)
same,normalized growth,"S. cerevisiae deletion strains, locus YJL128C, strain PBS2, stronger effect = lower value",0.876
same,normalized growth,"S. cerevisiae deletion strains, locus YJL157C, strain FAR1, stronger effect = lower value",0.199 (active)
same,normalized growth,"S. cerevisiae deletion strains, locus YJR016C, strain ILV3, stronger effect = lower value",0.715 (active)
same,normalized growth,"S. cerevisiae deletion strains, locus YJR066W, strain TOR1 (second series), stronger effect = lower value",0.262 (active)
same,normalized growth,"S. cerevisiae deletion strains, locus YJR066W, strain TOR1, stronger effect = lower value",0.324 (active)
same,normalized growth,"S. cerevisiae deletion strains, locus YKL048C, strain ELM1, stronger effect = lower value",0.228 (active)
same,normalized growth,"S. cerevisiae deletion strains, locus YKL067W, strain YNK1, stronger effect = lower value",0.197 (active)
same,normalized growth,"S. cerevisiae deletion strains, locus YKL101W, strain HSL1, stronger effect = lower value",0.205 (active)
same,normalized growth,"S. cerevisiae deletion strains, locus YKL193C, strain SDS22, stronger effect = lower value",0.84 (active)
same,normalized growth,"S. cerevisiae deletion strains, locus YKL203C, strain TOR2, stronger effect = lower value",0.342 (active)
same,normalized growth,"S. cerevisiae deletion strains, locus YLR113W, strain HOG1, stronger effect = lower value",0.351 (active)
same,normalized growth,"S. cerevisiae deletion strains, locus YLR133W, strain CKI1, stronger effect = lower value",0.232 (active)
same,normalized growth,"S. cerevisiae deletion strains, locus YLR403W, strain SFP1, stronger effect = lower value",0.116 (active)
same,normalized growth,"S. cerevisiae deletion strains, locus YML070W, strain DAK1, stronger effect = lower value",0.199 (active)
same,normalized growth,"S. cerevisiae deletion strains, locus YMR001C, strain CDC5, stronger effect = lower value",0.87 (active)
same,normalized growth,"S. cerevisiae deletion strains, locus YMR205C, strain PFK2 (second series), stronger effect = lower value",0.229 (active)
same,normalized growth,"S. cerevisiae deletion strains, locus YMR277W, strain FCP1, stronger effect = lower value",0.827 (active)
same,normalized growth,"S. cerevisiae deletion strains, locus YNL006W, strain LST8, stronger effect = lower value",0.501 (active)
same,normalized growth,"S. cerevisiae deletion strains, locus YNL020C, strain ARK1, stronger effect = lower value",0.189 (active)
same,normalized growth,"S. cerevisiae deletion strains, locus YNL161W, strain CBK1, stronger effect = lower value",0.869 (active)
same,normalized growth,"S. cerevisiae deletion strains, locus YNL183C, strain NPR1, stronger effect = lower value",0.341 (active)
same,normalized growth,"S. cerevisiae deletion strains, locus YNL207W, strain RIO2, stronger effect = lower value",0.865 (active)
same,normalized growth,"S. cerevisiae deletion strains, locus YNL222W, strain SSU72, stronger effect = lower value",0.861 (active)
same,normalized growth,"S. cerevisiae deletion strains, locus YNL307C, strain MCK1 (second series), stronger effect = lower value",0.162 (active)
same,normalized growth,"S. cerevisiae deletion strains, locus YOL078W, strain AVO1, stronger effect = lower value",0.807 (active)
same,normalized growth,"S. cerevisiae deletion strains, locus YOL136C, strain PFK27, stronger effect = lower value",0.165 (active)
same,normalized growth,"S. cerevisiae deletion strains, locus YOR061W, strain CKA2, stronger effect = lower value",0.217 (active)
same,normalized growth,"S. cerevisiae deletion strains, locus YOR119C, strain RIO1, stronger effect = lower value",0.325 (active)
same,normalized growth,"S. cerevisiae deletion strains, locus YOR231W, strain MKK1, stronger effect = lower value",0.211 (active)
same,normalized growth,"S. cerevisiae deletion strains, locus YOR329C, strain SCD5, stronger effect = lower value",0.88 (active)
same,normalized growth,"S. cerevisiae deletion strains, locus YPL031C, strain PHO85, stronger effect = lower value",0.21 (active)
same,normalized growth,"S. cerevisiae deletion strains, locus YPL153C, strain RAD53, stronger effect = lower value",0.16 (active)
same,normalized growth,"S. cerevisiae deletion strains, locus YPL204W, strain HRR25, stronger effect = lower value",0.202 (active)
same,normalized growth,"S. cerevisiae deletion strains, locus YPL209C, strain IPL1, stronger effect = lower value",0.872 (active)
same,normalized growth,"S. cerevisiae deletion strains, locus YPL256C, strain CLN2, stronger effect = lower value",0.393 (active)
same,normalized growth,"S. cerevisiae deletion strains, locus YPR025C, strain CCL1, stronger effect = lower value",0.881 (active)
same,normalized growth,"S. cerevisiae deletion strains, locus YPR106W, strain ISR1, stronger effect = lower value",0.934
same,normalized growth,"S. cerevisiae deletion strains, locus YPR111W, strain DBF20, stronger effect = lower value",0.913
same,normalized growth,"S. cerevisiae deletion strains, strain NNK1, stronger effect = lower value",0.921
same,normalized growth,"S. cerevisiae deletion strains, strain TSCII, stronger effect = lower value",0.706 (active)
